Assay outcomes as filed in PubChem.
A549 viability = Nrf2 qHTS screen for inhibitors: counterscreen for cytotoxicity; actives 0.16% (n = 390,000); Potency, µM (top dose mostly 46 µM), usual class: inhibitors; AID 504648, 2011; A549 ARE-Fluc cells, CellTiter-Fluor viability, 18-24 h
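A549 ARE-Fluc cells in 5% FBS OPTI-MEM, 5000 cells/well, rested 2 h then exposed to compounds in concentration-response for 18-24 h at 37 °C. Viability by CellTiter-Fluor fluorescence (Ex 405/Em 525) after 30 min; luciferase luminescence (BugLite, 15 min, RT) read afterwards.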
A-T KAP1 phos = qHTS Assay for Identifying a Potential Treatment of Ataxia-Telangiectasia. F2112 A-T fibroblasts, KAP-1 phosphorylation AlphaLISA; neocarzinostatin DNA damage 30 min before lysis. Potency, µM (titrated, usually from 57.5 µM), usual class: activators. actives 0.19% (n = 320,000). AID 485349, 2010; further: nearly all actives have a fitted effect of over 45% in size
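ATM-like activity read as KAP-1 phosphorylation via AlphaLISA donor/acceptor antibody pairs after lysis and 6 hr at 25C. Cells were ATM-null patient fibroblasts (F2112, hTERT), dosed 60 min, then exposed to the DSB inducer NCS for 30 min.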
Nrf2 ARE act = qHTS of Nrf2 Activators | AREc32 ARE-luciferase reporter (MCF7-derived line), luminescence, 24 h | Potency, µM (top dose mostly 46.1 µM), usual class: activators | actives 0.31% (n = 410,000) | AID 624171, 2012; further: nearly all actives have a fitted effect of over 65% in size
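For detection, Steady-Glo was added and plates sat 30 min at RT; before that, AREc32_Fluc cells grown overnight in OPTI-MEM/5% FBS had been treated with 23 nL compound for 24 hr at 37 deg C.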
Nrf2 inh = Nrf2 qHTS screen for inhibitors; A549 ARE-Fluc reporter, luciferase luminescence, 18-24 h; Potency, µM (series often up to 46 µM), hits mostly inhibitors; actives 2.1% (n = 360,000); AID 504444, 2011; further: nearly all actives have a fitted effect of over 60% in size
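Cells were seeded and rested 2 h, then exposed to compounds for 18-24 h. CellTiter-Fluor was read first as a viability measure. BugLite was added 15 min before the final luminescent read of ARE-luciferase activity in A549 cells.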
TCR act = Activators of T cell receptors: qHTS campaign. primary human leukocytes, anti-CD3, IL-2 HTRF, 48 h. Potency, µM (titrated, usually from 9.22 µM), hits mostly activators. 330,000 tested, under 10 active. AID 504894, 2011
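Human primary leukocytes + a-CD3 beads + cpd, 48 hr; IL-2 in supernatant by HTRF (ex 320nm / em 665nm). No co-stimulatory signal supplied.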
CCT modulator = High-Throughput Screening for Modulators of Cytosolic Chaperonin Activity; purified chaperonin ATPase assay, HTRF ADP detection, 30 min; activity change, % (test concentration not listed), hits read low; actives 0.3% (n = 360,000); AID 651819, 2012; in the data active means activity change below about -30%
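First, chaperonin was dispensed at 40 nM or 20 nM final depending on batch activity. Next, compounds were pinned at 76 uM and ATP added at 10 uM. After 30 min at 37 °C, ADP detection reagents ran 30 min at ambient temperature.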
Large screens that a line does not name were inactive. An excerpt weighted towards active compounds, which were near 2.6% of everything screened. Unless noted, the call rests on the fitted dose curve; in most records, active means well fitted curve in the direction sought with a large enough effect; inconclusive means small, poorly fitted or top-dose-only effect, or another doubt; inactive means no such curve, though single readings can be large; an effect the other way counts as inactive or inconclusive.

CCN1/C(=C/c2ccc3ccccc3[n+]2CC)C=Cc2ccccc21	A549 viability 9.2µM, Nrf2 inh 2.9µM (no result: A-T KAP1 phos)
Cc1cc(C(=O)COc2cccnc2[N+](=O)[O-])c(C)n1-c1ccccc1	Nrf2 inh 2.9µM
N#CC1=C(N)Oc2c(ccc3ccccc23)C1c1cccs1 (stereo not given)	A549 viability inconclusive, Nrf2 ARE act 2.8µM, Nrf2 inh inconclusive
O=C1/C(=C\c2cccc([N+](=O)[O-])c2O)SC(=S)N1Cc1ccccc1	A549 viability inconclusive, Nrf2 inh 16µM
O=C(c1ccccc1)[C@@H]1[C@@H]2C(=O)N(c3ccc(F)cc3)C(=O)[C@@H]2C2CCCN21 (stereo not given in full)	Nrf2 ARE act 10µM
Cc1ccc(C)c(N2CCN(C(=O)Cc3cn(C)c4ccccc34)CC2)c1	A549 viability inconclusive, Nrf2 inh 21µM
Oc1ccc(C[C@H]2CNC(=S)N2CC2CCCN2C[C@H](Cc2ccccc2)N2C[C@H](Cc3ccc(O)cc3)N(CCc3ccccc3)C2=S)cc1 (stereo not given in full)	A549 viability inconclusive, Nrf2 inh 15µM (no result: A-T KAP1 phos)
Cc1cc(C(=O)COc2cccnc2[N+](=O)[O-])c(C)n1-c1ccccc1F	Nrf2 inh inconclusive
Cn1nnnc1Sc1ncnc2scc(I)c12	A549 viability inconclusive (no result: A-T KAP1 phos, Nrf2 ARE act, TCR act, CCT modulator)
O=C(NNc1ccc(F)cc1F)c1cccs1	none (no result: A-T KAP1 phos, Nrf2 ARE act, TCR act, CCT modulator)
Cc1cc(NS(=O)(=O)c2ccc(NC(=O)COc3ccc(C#N)cc3)cc2)nc(C)n1	CCT modulator -32
N#Cc1ccc(OCC(=O)N2CCN(S(=O)(=O)c3ccc(Cl)s3)CC2)cc1	Nrf2 inh 23µM
COC(=O)/C=C1\N/C(=N\c2nc(C)cc(C)n2)N(c2ccccc2)C1=O	CCT modulator -38
Cc1cc(NC(=O)C(Cl)c2ccccc2)no1 (stereo not given)	Nrf2 ARE act 13µM, Nrf2 inh inconclusive
CCc1ccc2nc(N(CCCN(C)C)C(=O)c3ccc(C(=O)c4ccccc4)cc3)sc2c1	A549 viability inconclusive, Nrf2 inh 13µM
CCc1ccc(-c2nn(CC(=O)NC3CCCC3)c3c2cnc2ccc(F)cc23)cc1	Nrf2 inh inconclusive (no result: A-T KAP1 phos, TCR act, CCT modulator)
COc1ccc(C(O)c2nc(-c3ccc(OC)c(OC)c3)cs2)cc1 (stereo not given)	none (no result: A549 viability, A-T KAP1 phos, Nrf2 inh, TCR act)
CN(CC(=O)Nc1c(Cl)cccc1Cl)C(=O)CNC(=O)c1ccc2ccccc2c1	Nrf2 inh inconclusive
O=c1c2ccccc2nc(/C=C/c2ccc([N+](=O)[O-])o2)n1CCCO	A549 viability 23.1µM, Nrf2 inh 20.6µM
CNC(=O)C1CCC(Cn2c(=O)c3sccc3n(CC(=O)N3CCCC3)c2=O)CC1 (stereo not given)	Nrf2 inh inconclusive (no result: A-T KAP1 phos, TCR act, CCT modulator)
CCCCN(Cc1ccccc1)C(=O)c1oc(=O)c2ccccc2c1-c1ccc(C)cc1	Nrf2 inh inconclusive (no result: A-T KAP1 phos, TCR act, CCT modulator)
CCOc1ccc(/C=C(\C#N)C(=O)Nc2cccnc2)cc1	CCT modulator -62.7
C/C=C\C(=O)Nc1cccc(C2=NOC3(C2)C[C@@H](C(N)=O)N(C(=O)CC(c2ccccc2)c2ccccc2)C3)c1 (stereo not given in full)	A-T KAP1 phos inconclusive
COCc1nnc(NC(=O)c2ccc(S(=O)(=O)N(C)Cc3ccccc3)cc2)o1	A549 viability inconclusive, Nrf2 inh inconclusive
Cc1ccccc1NC(=O)c1c(C)nn(-c2ccccc2)c1Cl	CCT modulator -39.8
Oc1ccc(CNCc2ccccc2F)c2cccnc12	Nrf2 inh 1.3µM (no result: A-T KAP1 phos, Nrf2 ARE act, TCR act, CCT modulator)
O=C(NCc1ccco1)c1nc2ccccc2s1	Nrf2 ARE act 13µM, Nrf2 inh inconclusive (no result: TCR act)
Cc1ncc(CO)c(/C=N/Nc2ccc(C(F)(F)F)cn2)c1O	A549 viability inconclusive, Nrf2 inh 10µM
CC1=CC(c2ccccc2)n2ncnc2N1 (stereo not given)	none (no result: A-T KAP1 phos)
O=C(CSc1ncc2c(n1)-c1ccccc1N(Cc1ccc(F)cc1)S2(=O)=O)c1ccc(Cl)cc1	none (no result: A-T KAP1 phos, TCR act, CCT modulator)
O=C(CN1CCN(S(=O)(=O)c2ccccc2F)CC1)Nc1ccccc1C(=O)c1ccccc1	Nrf2 inh 14.6µM
O=S(=O)(c1ccc2nc(COc3ccc(Cl)cc3Cl)[nH]c2c1)N1CCOCC1	none (no result: TCR act)
COc1ccc(C2=Nn3c(nnc3-c3cc(OC)ccc3OC)SC2)cc1	Nrf2 inh inconclusive (no result: A-T KAP1 phos, Nrf2 ARE act, TCR act, CCT modulator)
CN(C)CCCNc1nc(-c2ccccc2)nc2ccccc12	none
O=C(CSc1nc(C2CC2)nc2ccccc12)N1CCCCC1	Nrf2 inh inconclusive
C=CCC[C@H](Cc1ccc(F)cc1)C(=O)OC[C@@H](Cc1c[nH]c2ccccc12)NC(=O)[C@H](CC=C)CC(=O)NCCO	none
COc1ccc(CNC(=O)c2ccc3c(=O)n4c(nc3c2)CCCCC4)cc1OC	Nrf2 inh 6.5µM
COc1ccccc1C(=O)NCCC(=O)Nc1ccc(S(=O)(=O)N2CC(C)CC(C)C2)cc1 (stereo not given)	Nrf2 inh 13µM
COc1ccc2c(CNC3CCCCCC3)c(C(=O)O)n(Cc3cccc(F)c3)c2c1	none (no result: A-T KAP1 phos, TCR act, CCT modulator)
Oc1ccc(Nc2ccnc3cc(Cl)ccc23)cc1	A-T KAP1 phos 40µM
CC(C)CN(C(=O)COC(=O)C12CC3CC(CC(C3)C1)C2)c1c(N)n(Cc2ccccc2)c(=O)[nH]c1=O	A549 viability inconclusive, Nrf2 inh 25.9µM
C/C(=C1/SC(=S)N(CCC(=O)O)C1=O)c1ccc(O)cc1	CCT modulator -38
C=CCC[C@@H](Cc1ccc(F)cc1)C(=O)OC[C@@H](Cc1c[nH]c2ccccc12)NC(=O)[C@H](CC=C)CC(=O)N(CCO)Cc1ccccc1	A549 viability inconclusive, Nrf2 inh 23µM
Oc1ccc2ccccc2c1CNc1ccc2ccccc2c1	Nrf2 ARE act inconclusive, Nrf2 inh inconclusive, CCT modulator -37 (no result: A-T KAP1 phos)
Cc1ccc(-c2cn3nc(N4CCCC(C(=O)Nc5ccc(F)cc5)C4)sc3n2)cc1 (stereo not given)	none (no result: A-T KAP1 phos, TCR act, CCT modulator)
COc1ccc(-c2ccc(SCC(=O)NC3CCCC3)nn2)cc1OC	A-T KAP1 phos inconclusive
O=C(NCC(c1ccco1)S(=O)(=O)c1ccc(Cl)cc1)c1ccccc1F (stereo not given)	none (no result: A-T KAP1 phos, Nrf2 inh, TCR act, CCT modulator)
COc1cc(-c2ccc3c(=O)c4ccccc4n(C)c3c2)cc(OC)c1OC	A549 viability inconclusive, Nrf2 inh 13µM
OCCCn1c(-c2ccccc2)csc1=Nc1ccccc1	none
COc1cc(OC)c2c(-c3cccc(-c4ccc(N(C)C)cc4)c3)cc(=O)oc2c1	Nrf2 inh inconclusive
CCc1nnc(N/N=C/c2cccs2)n1N	CCT modulator -43
O=C1c2cc(F)ccc2-n2c1nc1ccccc1c2=O	A549 viability 12µM, Nrf2 inh 6.5µM
CC(C)OC(=O)NC(C)(C)COC(=O)Nc1cccc(Cl)c1	Nrf2 inh 10µM
CSCc1nnc(NC(=O)c2ccc(S(=O)(=O)N(CC(C)C)CC(C)C)cc2)o1	none (no result: A549 viability, Nrf2 ARE act, Nrf2 inh, TCR act, CCT modulator)
O=C(N/N=C/C(Br)=C/c1ccccc1)c1ccc([N+](=O)[O-])cc1	Nrf2 ARE act 8.9µM
